Results filed as inconclusive are left out. Calls of active or inactive are those of the source. Calls come from the whole dose curve; as a rule, active = well fitted inhibition curve with a large enough effect; inconclusive = small, poorly fitted or top-dose-only effect; inactive = flat fitted curve, though single readings scatter.
Experiments:
Assay in all cases: qHTS profiling for inhibitors of Plasmodium falciparum proliferation (AID 504749); note: nearly all actives have a fitted effect of over 60% in size
Conditions in all cases: P. falciparum in erythrocytes, SYBR Green DNA, 72 h; series mostly up to 28.7 µM
[1] = tested on: CP211
Outline: (§1)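 Three-day growth assay of blood-stage parasites in erythrocytes (0.3% parasitemia, 2.5% hematocrit) at 37 C, 5% CO2, quantified by SYBR Green DNA staining after overnight detergent lysis.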

[2] = tested on: CP215
Outline: as §1

[3] = tested on: CP217
Outline: as §1

[4] = tested on: CP237
Outline: as §1

[5] = tested on: CP238
Outline: as §1

[6] = tested on: CP247
Outline: as §1

[7] = tested on: CP250
Outline: as §1

[8] = tested on: CP252
Outline: as §1

[9] = tested on: CP256
Outline: as §1

[10] = tested on: CP260
Outline: as §1

[11] = tested on: CP262
Outline: as §1

[12] = tested on: CP265
Outline: as §1

[13] = tested on: CP266
Outline: as §1

[14] = tested on: CP268
Outline: as §1

[15] = tested on: CP269
Outline: as §1

[16] = tested on: CP286
Outline: as §1

[17] = tested on: CP291
Outline: as §1

[18] = tested on: CP297
Outline: as §1

[19] = tested on: CP305
Outline: as §1

[20] = tested on: CP315
Outline: as §1

Measured: Potency

CCCCCCCCCCCCOS(=O)(=O)O
inactive: all assays above

CCCCCCCCCCCCCCCC(=O)NCCO
inactive: all assays above

O=c1[nH]c(=O)c2[nH]c(=O)[nH]c2[nH]1
inactive: all assays above

CCCCC(CC)COC(=O)c1ccccc1O (stereo not given)
inactive: all assays above

O=C(Oc1ccccc1C(=O)O)c1ccccc1O
inactive: all assays above

CCN(CC)CCNC(=O)c1cc(Cl)c(N)cc1OC
inactive: all assays above

CC(O)COc1ccccc1 (stereo not given)
inactive: all assays above

CCOC(=O)c1ccc(O)cc1
inactive: all assays above

N[C@@H](CSCCCO)C(=O)O
inactive: all assays above

Oc1cn2c(n1)Nc1ccc(Cl)c(Cl)c1C2
inactive: all assays above

Cc1cc2c(cc1S(N)(=O)=O)S(=O)(=O)CCC2
inactive: all assays above

Cc1cccc(C)c1NC(=O)CN(CC(=O)O)CC(=O)O
inactive: all assays above

COc1ccc(S(=O)(=O)Nc2nnc(CC(C)C)s2)cc1
inactive: all assays above

O=c1cc[nH]c(=O)[nH]1
inactive: all assays above

Nc1ccc(S(=O)(=O)Nc2nccs2)cc1
inactive: all assays above

O=C1NS(=O)(=O)c2ccccc21
inactive: all assays above

O=C(O)CC(O)C(=O)O (stereo not given)
inactive: all assays above

CCCCOC(=O)c1ccc(O)cc1
inactive: all assays above

NCCNCCNCCNCCN
inactive: all assays above

O=C1OC(OC(=O)c2cccnc2Nc2cccc(C(F)(F)F)c2)c2ccccc21 (stereo not given)
inactive: all assays above

CC1(C)[C@@H]2CC[C@@]1(C)C(=O)C2
inactive: all assays above

NS(=O)(=O)c1cc2c(cc1Cl)NC(CSCc1ccccc1)=NS2(=O)=O
inactive: all assays above

Cc1c(Cl)cccc1Nc1ccccc1C(=O)O
inactive: all assays above

Cc1cccc(Nc2cc(Cl)nc(SCC(=O)O)n2)c1C
inactive: all assays above

O=C(O)COc1nn(Cc2ccccc2)c2ccccc12
inactive: all assays above

CCCCCCCCCCCCCCCCCCOCC(O)CO (stereo not given)
inactive: all assays above

CCOC(=O)[C@H](CCc1ccccc1)N[C@@H](C)C(=O)N1C(=O)N(C)C[C@H]1C(=O)O
inactive: all assays above

C[C@@H]1CN(c2c(F)c(F)c3c(=O)c(C(=O)O)cn(C4CC4)c3c2F)C[C@H](C)N1
inactive: all assays above

CCC(=O)c1ccc(O)cc1
inactive: all assays above
